# Laboratory results published in PubChem BioAssay AID1835 (Johns Hopkins Ion Channel Center, 2009).
# Screen size: about 2,400 compounds; about 750 (31%) were called active. This is one part of the list. A number with no mark means an inactive call.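 Rule for the calls: active = median signal gain over dofetilide-blocked control wells reaching their mean plus 3 SD, so readout 1 at least 0; inactive = the rest.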
# Biological target: Voltage-gated inwardly rectifying potassium channel KCNH2 (Homo sapiens) (UniProt Q12809)
# Experiment: hERG protection against dofetilide inhibition, confirmation, cell-based, thallium flux, duplicate retest, dofetilide IC70 (AID 1835)
# Conditions: hERG cell line, FluxOR thallium flux, dofetilide-blocked; at 10 µM; stronger effect = higher value
# Voltage-gated inwardly rectifying potassium channel KCNH2 (Homo sapiens), sequence (Q12809 whole entry, looked up): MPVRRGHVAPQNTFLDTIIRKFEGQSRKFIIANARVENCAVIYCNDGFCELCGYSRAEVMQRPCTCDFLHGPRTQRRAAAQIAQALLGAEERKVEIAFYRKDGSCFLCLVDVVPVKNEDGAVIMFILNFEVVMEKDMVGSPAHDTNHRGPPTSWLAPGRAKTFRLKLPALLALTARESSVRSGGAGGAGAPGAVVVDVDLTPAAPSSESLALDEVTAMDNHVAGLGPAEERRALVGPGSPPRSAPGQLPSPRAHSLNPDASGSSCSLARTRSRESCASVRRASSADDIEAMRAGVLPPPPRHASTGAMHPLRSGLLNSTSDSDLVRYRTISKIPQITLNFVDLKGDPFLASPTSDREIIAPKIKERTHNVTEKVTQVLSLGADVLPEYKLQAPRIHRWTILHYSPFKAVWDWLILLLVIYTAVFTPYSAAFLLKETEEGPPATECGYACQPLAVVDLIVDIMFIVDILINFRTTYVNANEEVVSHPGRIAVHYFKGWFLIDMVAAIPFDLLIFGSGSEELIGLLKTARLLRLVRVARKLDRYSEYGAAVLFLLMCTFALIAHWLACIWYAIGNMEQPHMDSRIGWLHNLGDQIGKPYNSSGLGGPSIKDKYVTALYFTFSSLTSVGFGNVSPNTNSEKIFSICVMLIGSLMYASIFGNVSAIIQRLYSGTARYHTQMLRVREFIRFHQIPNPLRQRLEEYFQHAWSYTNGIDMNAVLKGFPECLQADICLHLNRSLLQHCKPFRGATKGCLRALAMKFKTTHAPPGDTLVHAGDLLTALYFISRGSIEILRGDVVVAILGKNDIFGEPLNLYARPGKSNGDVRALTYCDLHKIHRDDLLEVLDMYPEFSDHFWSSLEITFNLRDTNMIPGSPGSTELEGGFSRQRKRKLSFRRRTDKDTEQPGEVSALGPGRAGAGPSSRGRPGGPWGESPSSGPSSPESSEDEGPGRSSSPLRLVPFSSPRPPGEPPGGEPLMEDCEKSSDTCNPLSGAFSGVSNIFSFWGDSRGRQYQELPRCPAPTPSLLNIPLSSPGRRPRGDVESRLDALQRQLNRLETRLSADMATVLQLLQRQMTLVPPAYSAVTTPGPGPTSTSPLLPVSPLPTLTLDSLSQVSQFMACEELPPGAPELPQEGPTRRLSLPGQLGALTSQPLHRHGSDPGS
row,Structure (SMILES),"activity increase over dofetilide control, less the hit threshold"
1,COc1ccc(CN2CCn3ncc(C(=O)Nc4ccccc4)c3C2=O)cc1,-16%
2,COc1cc(/C=N/NC(=O)NC2CCCCC2)ccc1O,-20%
3,O=[N+]([O-])c1ccc(S(=O)(=O)Nc2ccc(S(=O)(=O)N3CCCC3)cc2)cc1,-23%
4,O=C(/C=C/Nc1ccc(F)c(F)c1)c1cccs1,-18%
5,O=C(O)CN1C(=O)c2ccc(Oc3ccc4c(c3)C(=O)N(CC(=O)O)C4=O)cc2C1=O,-10%
6,CC(C)CCn1c(=S)[nH]c2ncccc2c1=O,-1%
7,CCOC(=O)c1c(SCC(=O)Nc2nc(C)cs2)nc(=O)[nH]c1C,-16%
8,CCCCCCc1cc2cc(-c3nnc(-c4ccccc4)o3)c(=O)oc2cc1O,-13%
9,O=[N+]([O-])c1ccc(Nc2ccc(Cl)cc2)nc1,-17%
10,CC(=O)NC1C(Oc2ccccc2C)OC(CO)C(O)C1O (stereo not given),-10%
11,C=CCN(CC=C)C(=S)NC(=O)Cc1cccc2ccccc12,17% (active)
12,Cc1ccc(SCc2ccc(C(=O)N3CCCC3)cc2)cc1,9% (active)
13,COc1cc(C2NC(=O)NC(C)=C2C(=O)OCC2CCCCC2)ccc1O (stereo not given),-3%
14,O=C(COc1ccccc1Cl)NC(=S)Nc1ccccc1N1CCCC1,15% (active)
15,O=C(CSc1nnc(-c2ccncc2)o1)c1cccc([N+](=O)[O-])c1,-10%
16,CC(=O)c1cccc(NC(=O)NCc2cccs2)c1,-23%
17,COC(=O)c1sccc1NC(=O)CSc1ccccc1NS(=O)(=O)c1cc(Cl)ccc1Cl,-3%
18,CCc1ccc(NC(=O)C(=O)NNC(=O)COc2cccc(OC)c2)cc1,14% (active)
19,O=C(Nc1nc2c(Br)cc(Br)cc2c(=O)s1)C1CCC1,1% (active)
20,COc1cc(C(=S)N2CCOCC2)ccc1OC(=O)c1ccc([N+](=O)[O-])cc1[N+](=O)[O-],-22%
21,Cc1ccc(C(=O)CC(=O)c2ccccc2C)c(O)c1,-3%
22,CCOC(=O)c1c(C)[nH]c(C)c1S(=O)(=O)N1CCCCC1,4% (active)
23,Nc1ccc(Cl)c(NC(=O)c2cccs2)c1,-11%
24,O=C(Nc1ccccc1C(=O)O)c1cccc(NC(=O)c2ccccc2Br)c1,-5%
25,COc1ccc(C(=O)CC(=O)C(=O)Nc2ccccc2C(F)(F)F)cc1,13% (active)

row,Structure (SMILES),"activity increase over dofetilide control, less the hit threshold"
1,O=C(CNC(=S)NC(=O)c1ccc(Br)o1)c1ccccc1,-3%
2,CN1CCN(c2nnc(-c3cccs3)c3ccccc23)CC1,-13%
3,S=c1nc(SCc2ccccc2)[nH]c2ccccc12,100% (active)
4,O=C(N/N=C/c1ccccc1[N+](=O)[O-])c1ccc(CN2CCOCC2)cc1,-4%
5,O=C(Cn1c(=O)oc2ccccc21)Nc1ccc(F)c(F)c1,-29%
6,CCCN(CCC)C(=S)NC(=O)c1ccc(-c2ccccc2)cc1,97% (active)
7,COc1ccc(-n2cnc3ccccc3c2=O)c([N+](=O)[O-])c1,-9%
8,CCCN1CCN(CCCNC(=O)Cn2nc(C)n3c(cc4cc(OC)ccc43)c2=O)CC1,-13%
9,O=C(OCc1ccc(F)cc1)c1cc(S(=O)(=O)N2CCCCC2)ccc1N1CCOCC1,-21%
10,CC(C)CC(=O)Nc1ccc2c3c(cccc13)CC2,-3%
11,COc1ccc(C(=O)NCC(=O)OCn2nnc3ccccc3c2=O)cc1OC,-24%
12,O=C(CSc1nc(N2CCCCC2)nc(N2CCCCC2)n1)c1ccccc1,-16%
13,Cc1ccc(NC(=O)CSc2nnc(-c3cccnc3)n2-c2ccc(C)cc2)cc1,-20%
14,CCC(=O)Nc1nnc(-c2ccccn2)o1,-17%
15,NC(=O)c1ccsc1NC(=O)CS(=O)(=O)c1ccccc1,-9%
16,CCOC(=O)C1=NN(C(=O)c2ccc(C)cc2)C(O)(c2ccc(Cl)cc2)C1 (stereo not given),100% (active)
17,Cc1[nH]n(-c2ccccc2)c(=O)c1N=Nc1ccc(C(N)=O)cc1,-23%
18,N#Cc1c(NC(=O)c2cc(-n3cnnc3)ccc2Cl)sc2c1CCCC2,5% (active)
19,Cc1cccc(C(=O)NC(=S)N(C)C2CCCCC2)c1,21% (active)
20,CCc1nc(C)ccc1OCC(=O)N1CCc2c([nH]c3ccccc23)C1c1ccccn1 (stereo not given),-24%
21,CN1CCN(C(=S)NC(=O)c2ccc(C(C)(C)C)cc2)CC1,-15%
22,C/C(=N\Nc1nc(C)c(C)s1)c1ccc([N+](=O)[O-])cc1,22% (active)
23,CC(=O)Nc1ccc(S(=O)(=O)NC2(C(F)(F)F)C(=O)Nc3c2c(=O)[nH]c(=O)n3C)cc1 (stereo not given),-10%
24,S=c1[nH]nc(CSc2nc3ccccc3s2)n1C1CCCCC1,5% (active)
25,COc1cc(/C=C/C(=O)O)ccc1OS(=O)(=O)c1cc(C)ccc1C,-26%
